{"source": "PubChem BioAssay (EPA / NIEHS)", "note": "Where “and” joins values, the source holds several entries; their conditions need not be identical. Equal entries are not always repeated. Some structures have more than one record in an assay (separate samples or runs), and their calls can disagree. Calls of active or inactive are those of the source. How the source made its calls: active means hit-call score of the fitted dose curve at least 0.9, where 1 is the maximum; inactive means score below 0.9."}
{"test_system": "not listed separately", "experiment": "ATG_MRE_CIS: Attagene CIS-FACTORIAL HepG2 Assay for human Metal Responsive Element (MRE) (AID 2282954)", "details": "HepG2 MRE cis-reporter transcription, Attagene multiplex; actives raise or lower the signal", "method_in_brief": "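HepG2 cells transiently transfected with cis-element-driven reporter units; mRNA measured 24 h after dosing. Reporter transcripts quantified by RT-PCR, FAM labelling, HpaI digestion and capillary electrophoresis; bidirectional fit versus DMSO.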"}
{"smiles": "C=C(C)C(=O)OCCC(F)(F)C(F)(F)C(F)(F)C(F)(F)C(F)(C(F)(F)F)C(F)(F)F", "outcome": "inactive"}
{"smiles": "CCCCCCCCCCCCCCCC[N+](C)(C)Cc1ccccc1", "outcome": "inactive"}
{"smiles": "CC(C)(C)C(=O)CC(=O)C(F)(F)C(F)(F)C(F)(F)F", "outcome": "inactive"}
{"smiles": "C(=C(c1ccccc1)c1ccccc1)c1ccccc1", "outcome": "inactive"}
{"smiles": "CCCCNc1ccccc1", "outcome": "inactive"}
{"smiles": "O=C(O)C(F)(F)C(F)(F)C(F)(F)F", "outcome": "inactive"}
{"smiles": "FC(F)(F)C(F)(F)C(F)(F)N(C(F)(F)C(F)(F)C(F)(F)F)C(F)(F)C(F)(F)C(F)(F)F", "outcome": "inactive"}
{"smiles": "O=S(=O)(OCC(F)F)C(F)(F)F", "outcome": "inactive"}
{"smiles": "COC(OC(C)=O)c1ccccc1", "note": "(configuration not stated)", "outcome": "inactive"}
{"smiles": "FC(F)(Br)C(F)(F)C(F)(F)C(F)(F)C(F)(F)C(F)(F)Br", "outcome": "inactive"}
{"smiles": "O=C(O)C(F)(OC(F)(F)C(F)(OC(F)(F)C(F)(F)C(F)(F)F)C(F)(F)F)C(F)(F)F", "note": "(configuration not stated)", "outcome": "inactive"}
{"smiles": "O=C(O)C(F)(F)C(F)(F)C(F)(F)C(F)(F)C(F)(F)C(F)(F)C(F)(F)C(F)(F)C(F)(F)C(F)(F)C(F)(F)C(F)(F)C(F)(F)F", "outcome": "inactive"}
{"smiles": "O=C(O)C(F)(F)C(F)(F)C(F)(F)C(F)(F)C(F)(F)C(F)(F)C(F)(F)C(F)(F)C(F)(F)C(F)F", "AC50": "25.3 µM (active)"}
{"smiles": "O=C(O)C(F)(F)C(F)(F)C(F)F", "outcome": "inactive"}
{"smiles": "CCCCCCOC(=O)c1ccccc1O", "outcome": "inactive"}
{"smiles": "NC(=O)C(F)(F)C(F)(F)C(F)(F)C(F)(F)F", "outcome": "inactive"}
{"smiles": "FC(F)(F)C(F)(F)C(F)(F)C(F)(F)C(F)(F)C(F)(F)CC1CO1", "note": "(configuration not stated)", "outcome": "inactive"}
{"smiles": "FC1CC(F)(F)C(F)(F)C1(F)F", "note": "(configuration not stated)", "outcome": "inactive"}
{"smiles": "CCCCOc1ccc(N)cc1", "outcome": "inactive"}
{"smiles": "O=C(O)C(F)(F)C(F)(F)C(F)(F)C(F)(F)C(F)(F)C(F)(F)C(F)(F)C(F)(F)Cl", "AC50": "55.5 µM (active) and 66.6 µM (active)"}
{"smiles": "CC(Cc1ccc(O)c(O)c1)C(C)Cc1ccc(O)c(O)c1", "note": "(configuration not stated)", "AC50": "22.3 µM (active)"}
{"smiles": "FC(F)(F)C(F)(F)C(F)(F)C(F)(F)C(F)(F)C(F)(F)C(F)(F)I", "outcome": "inactive"}
{"smiles": "CCCCOCCOCCOC(=O)CCCCC(=O)OCCOCCOCCCC", "outcome": "inactive"}
{"smiles": "OCCCC(F)(F)C(F)(F)C(F)(F)C(F)(F)C(F)(F)C(F)(F)C(F)(F)F", "AC50": "50 µM (active)", "outcome": "inactive"}
{"smiles": "CNC(=S)NC", "outcome": "inactive"}
{"smiles": "[Co]", "outcome": "inactive"}
{"smiles": "C=CC(F)(F)C(F)(F)C(F)(F)C(F)(F)C(F)(F)C(F)(F)C(F)(F)C(F)(F)C=C", "outcome": "inactive"}
{"smiles": "CCC(=O)OCCc1ccccc1", "outcome": "inactive"}
{"smiles": "CC/C=C\\CCOC(=O)c1ccccc1", "outcome": "inactive"}
{"smiles": "O=C(C=Cc1ccccc1)OCC=Cc1ccccc1", "outcome": "inactive"}
{"smiles": "CCCCCCCOC(=O)c1ccccc1C(=O)OCCCCCCC", "outcome": "inactive"}
{"smiles": "OCCCC(F)(F)C(F)(F)C(F)(F)F", "outcome": "inactive"}
{"smiles": "CCCCCCC(C)OC(=O)CCCCC(=O)OC(C)CCCCCC", "note": "(configuration not stated)", "outcome": "inactive"}
{"smiles": "OCC(F)(F)C(F)(F)C(F)(F)F", "outcome": "inactive"}
{"test_system": "not listed separately", "experiment": "ATG_PBREM_CIS: Attagene CIS-FACTORIAL HepG2 Assay for human Phenobarbital-responsive Enhancer Module (PBREM) (AID 2282955)", "details": "HepG2 PBREM cis-reporter, Attagene multiplexed transcription; actives raise or lower the signal", "method_in_brief": "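Reporter mRNA read by RT-PCR, 6-FAM primer extension, HpaI digestion and capillary electrophoresis. Transfected HepG2 cells, 24 h compound exposure. Gain or loss of signal fitted bidirectionally relative to DMSO baseline.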"}
{"smiles": "C=C(C)C(=O)OCCC(F)(F)C(F)(F)C(F)(F)C(F)(F)C(F)(C(F)(F)F)C(F)(F)F", "outcome": "inactive"}
{"smiles": "O=C(O)C(F)(F)C(F)(F)C(F)(F)F", "outcome": "inactive"}
{"smiles": "FC(F)(F)C(F)(F)C(F)(F)N(C(F)(F)C(F)(F)C(F)(F)F)C(F)(F)C(F)(F)C(F)(F)F", "outcome": "inactive"}
{"smiles": "O=S(=O)(OCC(F)F)C(F)(F)F", "outcome": "inactive"}
{"smiles": "O=C(O)C(F)(F)C(F)(F)C(F)(F)C(F)(F)C(F)(F)C(F)(F)C(F)(F)C(F)(F)C(F)(F)C(F)F", "outcome": "inactive"}
{"smiles": "O=C(O)C(F)(F)C(F)(F)C(F)F", "outcome": "inactive"}
{"smiles": "CCCCCCOC(=O)c1ccccc1O", "outcome": "inactive"}
{"smiles": "NC(=O)C(F)(F)C(F)(F)C(F)(F)C(F)(F)F", "outcome": "inactive"}
{"smiles": "FC1CC(F)(F)C(F)(F)C1(F)F", "note": "(configuration not stated)", "outcome": "inactive"}
{"smiles": "O=C(O)C(F)(F)C(F)(F)C(F)(F)C(F)(F)C(F)(F)C(F)(F)C(F)(F)C(F)(F)Cl", "outcome": "inactive"}
{"smiles": "OCCCC(F)(F)C(F)(F)C(F)(F)C(F)(F)C(F)(F)C(F)(F)C(F)(F)F", "AC50": "150 µM (active)", "outcome": "inactive"}
{"smiles": "OCC(F)(F)C(F)(F)C(F)(F)F", "outcome": "inactive"}
{"target": "Paired box protein Pax-6 (Homo sapiens) (UniProt P26367)", "sequence (P26367 whole entry, looked up)": "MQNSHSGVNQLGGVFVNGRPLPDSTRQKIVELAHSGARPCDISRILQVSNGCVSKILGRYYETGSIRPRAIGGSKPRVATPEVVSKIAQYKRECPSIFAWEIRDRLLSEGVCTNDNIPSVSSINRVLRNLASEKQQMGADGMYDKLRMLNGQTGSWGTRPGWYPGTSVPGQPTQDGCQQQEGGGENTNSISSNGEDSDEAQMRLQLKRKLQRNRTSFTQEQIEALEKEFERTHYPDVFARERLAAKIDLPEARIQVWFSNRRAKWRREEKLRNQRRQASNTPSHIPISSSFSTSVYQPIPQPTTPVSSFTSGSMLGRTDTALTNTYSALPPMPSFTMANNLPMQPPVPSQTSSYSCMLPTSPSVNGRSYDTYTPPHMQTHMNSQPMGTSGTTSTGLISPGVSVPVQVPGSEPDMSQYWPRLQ", "experiment": "ATG_Pax6_CIS: Attagene CIS-FACTORIAL HepG2 Assay for human Paired Box 6 (PAX6) (AID 2282956)", "details": "HepG2 CIS-FACTORIAL PAX6 reporter transcription, RNA readout; actives raise or lower the signal", "method_in_brief": "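Multiplexed cis-reporter HepG2 system; 24 h treatment; reporter mRNA read by RT-PCR/CE fluorescence; bidirectional fit vs DMSO.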"}
{"smiles": "C=C(C)C(=O)OCCC(F)(F)C(F)(F)C(F)(F)C(F)(F)C(F)(C(F)(F)F)C(F)(F)F", "outcome": "inactive"}
{"smiles": "CCCCCCCCCCCCCCCC[N+](C)(C)Cc1ccccc1", "outcome": "inactive"}
{"smiles": "CC(C)(C)C(=O)CC(=O)C(F)(F)C(F)(F)C(F)(F)F", "outcome": "inactive"}
{"smiles": "C(=C(c1ccccc1)c1ccccc1)c1ccccc1", "outcome": "inactive"}
{"smiles": "CCCCNc1ccccc1", "outcome": "inactive"}
{"smiles": "O=C(O)C(F)(F)C(F)(F)C(F)(F)F", "outcome": "inactive"}
{"smiles": "FC(F)(F)C(F)(F)C(F)(F)N(C(F)(F)C(F)(F)C(F)(F)F)C(F)(F)C(F)(F)C(F)(F)F", "outcome": "inactive"}
{"smiles": "O=S(=O)(OCC(F)F)C(F)(F)F", "outcome": "inactive"}
{"smiles": "COC(OC(C)=O)c1ccccc1", "note": "(configuration not stated)", "outcome": "inactive"}
{"smiles": "FC(F)(Br)C(F)(F)C(F)(F)C(F)(F)C(F)(F)C(F)(F)Br", "outcome": "inactive"}
{"smiles": "O=C(O)C(F)(OC(F)(F)C(F)(OC(F)(F)C(F)(F)C(F)(F)F)C(F)(F)F)C(F)(F)F", "note": "(configuration not stated)", "outcome": "inactive"}
{"smiles": "O=C(O)C(F)(F)C(F)(F)C(F)(F)C(F)(F)C(F)(F)C(F)(F)C(F)(F)C(F)(F)C(F)(F)C(F)(F)C(F)(F)C(F)(F)C(F)(F)F", "outcome": "inactive"}
{"smiles": "O=C(O)C(F)(F)C(F)(F)C(F)(F)C(F)(F)C(F)(F)C(F)(F)C(F)(F)C(F)(F)C(F)(F)C(F)F", "outcome": "inactive"}
{"smiles": "O=C(O)C(F)(F)C(F)(F)C(F)F", "outcome": "inactive"}
{"smiles": "CCCCCCOC(=O)c1ccccc1O", "outcome": "inactive"}
{"smiles": "NC(=O)C(F)(F)C(F)(F)C(F)(F)C(F)(F)F", "outcome": "inactive"}
{"smiles": "FC(F)(F)C(F)(F)C(F)(F)C(F)(F)C(F)(F)C(F)(F)CC1CO1", "note": "(configuration not stated)", "outcome": "inactive"}
{"smiles": "FC1CC(F)(F)C(F)(F)C1(F)F", "note": "(configuration not stated)", "outcome": "inactive"}
{"smiles": "CCCCOc1ccc(N)cc1", "outcome": "inactive"}
{"smiles": "O=C(O)C(F)(F)C(F)(F)C(F)(F)C(F)(F)C(F)(F)C(F)(F)C(F)(F)C(F)(F)Cl", "AC50": "59.1 µM (active) and 50 µM (active)"}
{"smiles": "CC(Cc1ccc(O)c(O)c1)C(C)Cc1ccc(O)c(O)c1", "note": "(configuration not stated)", "AC50": "22.1 µM (active)"}
{"smiles": "FC(F)(F)C(F)(F)C(F)(F)C(F)(F)C(F)(F)C(F)(F)C(F)(F)I", "outcome": "inactive"}
{"smiles": "CCCCOCCOCCOC(=O)CCCCC(=O)OCCOCCOCCCC", "outcome": "inactive"}
{"smiles": "OCCCC(F)(F)C(F)(F)C(F)(F)C(F)(F)C(F)(F)C(F)(F)C(F)(F)F", "AC50": "50 µM (active) and 41.8 µM (active)"}
{"smiles": "CNC(=S)NC", "outcome": "inactive"}
{"smiles": "[Co]", "outcome": "inactive"}
{"smiles": "C=CC(F)(F)C(F)(F)C(F)(F)C(F)(F)C(F)(F)C(F)(F)C(F)(F)C(F)(F)C=C", "outcome": "inactive"}
{"smiles": "CCC(=O)OCCc1ccccc1", "outcome": "inactive"}
{"smiles": "CC/C=C\\CCOC(=O)c1ccccc1", "outcome": "inactive"}
{"smiles": "O=C(C=Cc1ccccc1)OCC=Cc1ccccc1", "outcome": "inactive"}
{"smiles": "CCCCCCCOC(=O)c1ccccc1C(=O)OCCCCCCC", "outcome": "inactive"}
{"smiles": "OCCCC(F)(F)C(F)(F)C(F)(F)F", "outcome": "inactive"}
{"smiles": "CCCCCCC(C)OC(=O)CCCCC(=O)OC(C)CCCCCC", "note": "(configuration not stated)", "outcome": "inactive"}
{"smiles": "OCC(F)(F)C(F)(F)C(F)(F)F", "outcome": "inactive"}
